Molecules are shown by their SMILES. Where “and” joins values, the source holds several entries; their conditions need not be identical. Identical values can stand only once. For some of these results: Potency and affinity values are given separately. Calls of active or inactive are those of the source. Unless noted, the rule behind the calls is not given here.

Test [1] in a line: blockers of polyQ-driven CASP3 activation – cell-based (AID 1583). Conditions: polyglutamine-induced caspase-3 activation, cell assay; stronger effect = higher value;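 tested at 10 µM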.
The nature of test [2]: yeast 75Q aggregation reduction – 75Q-TubU reporter (AID 1593). Conditions: Yeast 75Q polyglutamine aggregation reporter.
Test [3] can be described thus: restoration of touch response, mutant HTT neurons – whole organism, C. elegans mechanosensory neurons, N-terminal huntingtin (AID 1599). Conditions: C. elegans polyQ-huntingtin mechanosensory neurons, stronger effect = higher value.
The nature of test [4]: blockers of cytochrome c efflux from mitochondria – biochemical, purified mitochondria (AID 1603).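 Note: mouse liver mitochondria challenged with calcium chloride; signal normalized to the plate average as 100%.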 The settings on record: stronger effect = lower value.
Test [5] can be described thus: polyglutamine aggregate formation blockers (AID 1604). Conditions: polyglutamine-induced protein aggregation inhibition assay; stronger effect = higher value; tested at 2.5 µM.
A short description of test [6]: glutamate transport activators, MN-1 cells, MN-1 cell line (AID 1612).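 Note: tested at 1 µM final; 0% = mean of DMSO vehicle wells on each plate; positive means more glutamate uptake than control and negative means less.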 Conditions: MN-1 motor neuron cells, stronger effect = higher value.
A short description of test [7]: 75Q-TubH aggregate inhibition, S. cerevisiae, yeast (AID 1616). The settings on record: S. cerevisiae 75Q-TubH polyglutamine aggregation suppression; stronger effect = higher value.
A short description of test [8]: compounds altering viability of human ES cells (AID 493140).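 Note: cells exposed to compounds for four days before counting.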 The settings on record: human embryonic stem cell survival screen; stronger effect = higher value.
Test [9] in a line: signal quenchers or enhancers, Cy5 substrate/SSB – biochemical, NIH Clinical Collection, E. coli SSB, artefact control for HCV NS3 helicase inhibitor project (AID 743268). The settings on record: Cy5-oligo bound E. coli SSB, fluorescence interference.
The subject of test [10] is Hepatitis C virus NS3 helicase. Description: blockers of NS3h binding to DNA – biochemical, fluorescence polarization, NIH Clinical Collection, primary screen (AID 743270). The settings on record: NS3 helicase binding to Cy5-dT15 DNA, stronger effect = higher value, concentration not given here.
The target in test [11] is Single-stranded DNA-binding protein (Escherichia coli (strain K12)) (UniProt P0AGE0). Description: SSB-ssDNA binding inhibitors – biochemical, fluorescence polarization, NIH Clinical Collection, counter-screen for HCV NS3 helicase inhibitor project (AID 743271; in the data active = inhibition above about 28%). Conditions: E. coli SSB-DNA binding, stronger effect = higher value, concentration not given here. Background: Polarisation of emitted light reports the rotation of a fluorescent probe.

Test [12] is described as follows: compounds distorting NS3 helicase fluorescence signal – biochemical, NIH Clinical Collection, artefact control for HCV NS3 helicase inhibitor project (AID 743272).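 Note: HCV NS3 helicase with a Cy5 labelled single stranded DNA probe.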 Conditions: fluorescence interference counterscreen, HCV NS3 helicase assay; stronger effect = lower value. (In general: The purpose of a counterscreen is to sort out artefacts and off-target activity.)
A short description of test [13]: modulation of C. elegans fzo-1 (AID 1259413).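 Note: fzo-1 mutant C. elegans worms in liquid wells.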 Conditions: C. elegans fzo-1 modulator screen, mean read-out; stronger effect = higher value.
In test [14] the target is Mitogen-activated protein kinase 7 (Homo sapiens) (UniProt Q13164). Description: Gal4-ERK5 driven luciferase induction – cell-based, HTS, primary screen (AID 1508626;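 active = luciferase signal above three times the same-plate solvent-only control wells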;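 note: luciferase driven by Gal4-ERK5 fusion binding five Gal4 sites before minimal TATA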). Conditions: HeLa Gal4-ERK5 transactivation, 18 h, at 5 µM, stronger effect = higher value.
Test [15] is described as follows: galactose survival enhancers in mitochondrial complex I cybrids – cell-based, galactose medium, ATP luminescence, primary screen (AID 1645843;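 active = z-score of at least 1.8 in each of two replicates, scored against plate mean and spread of sample wells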;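 note: positive z means more ATP and so rescue of galactose-driven cybrid death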). Conditions: complex I mutant cybrid cells, 72 h, stronger effect = higher value.
A further test relates to R275C/beta1. As to the kind of experiment: BK channel mutant inhibitors and activators – cell-based, U2OS BacMam, thallium flux, beta subunits, selectivity assay, profiling panel (AID 1259406;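 active = thallium flux through the channel raised or lowered by more than 3 SD from vehicle-only wells, actives on both sides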;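 note: initial slope of Thallos dye fluorescence rise after thallium is added; log ratio against the mean of 0.3% DMSO vehicle wells on the same plate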). Conditions: U2OS BacMam BK variants, at 30 µM.
In the next test the test system is R275C/beta2Delta. The description is as above. Conditions: U2OS BacMam BK variants, at 30 µM.
A further test deals with R275C/beta4. The description is as above. The settings on record: U2OS BacMam BK variants, at 30 µM.
In another test the test system is R275C/Slo1WT/beta2. The description is as above. The settings on record: U2OS BacMam BK variants, at 30 µM.
The nature of test [16]: growth inhibition, single agents and combos, ICB984, cell-based, cisplatin or BGB combos, synergistic combos for chromothripsis tumors (AID 1671451).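 Note: cells exposed for 96 hours before readout; 0% = vehicle DMSO and 100% = killing by high DMSO.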 The settings on record: ICB984 medulloblastoma cells, drug combinations, stronger effect = higher value.

Sequence of Mitogen-activated protein kinase 7 (Homo sapiens) (Q13164 whole entry, looked up, the tested form may be a part): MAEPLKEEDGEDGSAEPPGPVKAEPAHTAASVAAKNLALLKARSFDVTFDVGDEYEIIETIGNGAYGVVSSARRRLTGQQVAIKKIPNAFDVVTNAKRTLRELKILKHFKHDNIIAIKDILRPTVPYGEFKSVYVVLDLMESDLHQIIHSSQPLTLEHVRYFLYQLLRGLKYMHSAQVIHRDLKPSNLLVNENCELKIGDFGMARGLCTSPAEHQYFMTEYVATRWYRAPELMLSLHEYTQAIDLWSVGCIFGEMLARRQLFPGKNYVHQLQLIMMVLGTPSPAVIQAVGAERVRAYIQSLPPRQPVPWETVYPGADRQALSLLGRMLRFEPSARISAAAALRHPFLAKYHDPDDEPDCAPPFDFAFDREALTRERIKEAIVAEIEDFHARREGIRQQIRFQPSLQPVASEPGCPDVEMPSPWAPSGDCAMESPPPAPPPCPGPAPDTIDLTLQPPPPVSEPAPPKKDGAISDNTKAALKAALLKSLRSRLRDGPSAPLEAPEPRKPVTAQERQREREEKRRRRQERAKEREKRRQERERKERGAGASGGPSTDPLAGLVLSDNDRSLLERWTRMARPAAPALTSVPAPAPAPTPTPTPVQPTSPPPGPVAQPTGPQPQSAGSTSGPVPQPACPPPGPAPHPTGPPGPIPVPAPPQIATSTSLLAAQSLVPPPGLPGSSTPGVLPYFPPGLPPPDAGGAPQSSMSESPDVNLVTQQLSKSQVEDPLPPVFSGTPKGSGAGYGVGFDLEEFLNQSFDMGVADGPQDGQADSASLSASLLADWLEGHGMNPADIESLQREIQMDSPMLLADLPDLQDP

With `CCCc1cc(=O)[nH]c(=S)[nH]1`, the figures for the inhibition in test [1], in test [10] and in [11] were -28.5%, -1.36% (inactive) and 0.29% (inactive), respectively. Moreover, the score in test [2] was found to be 1.06. In test [3], the rescue above control is -2.2. The cytochrome c release ratio in [4] is 1.02. The inhibition of aggregation in [5] was found to be 48%. Further, in test [6], the glutamate uptake change worked out at 4.57%. In addition, the aggregation suppression score in [7] stood at 1.14. Besides, the survival in test [8] is 31.3 (inactive). Also, the values for the fluorescence ratio in test [9] and in test [12] were 1.04 (inactive) and 0.97 (inactive), respectively. For the same molecule, the mean signal in test [13] is 248 (inactive). Also, the luciferase signal in test [14] is 88 AU (inactive). Further, the z-score in test [15] is 0.835 (inactive). The log fold change Tl+ flux is -0.00439 (inactive) with R275C/beta1, -0.0158 (inactive) with R275C/beta2Delta, -0.0141 (inactive) in the test on R275C/beta4 and 0.0488 (inactive) with R275C/Slo1WT/beta2.
For `CC(C)Cc1ccc(C(C)C(=O)O)cc1` (centres undefined), the inhibition in test [1] was -4.83%. Besides, the score in test [2] came to 0.01. In [3], this molecule had a rescue above control of 11.4. In addition, in test [4], the cytochrome c release ratio came to 0.94. In test [5], this molecule showed an inhibition of aggregation of 47.1%. The glutamate uptake change in [6] came to 16.3%. Also, the aggregation suppression score in test [7] is -0.00282. In [13], the mean signal was 242 (inactive). Also, the luciferase signal in test [14] is 24 AU (inactive). The z-score in test [15] is 0.975 (inactive) and -0.01 (inactive) and 0.46 (inactive). For the same molecule, the log fold change Tl+ flux with R275C/beta1 was -0.00083 (inactive); with R275C/beta2Delta it was -0.00841 (inactive); with R275C/beta4 it was -0.0471 (inactive); in the test on R275C/Slo1WT/beta2 it was 0.0328 (inactive).
Regarding `CCCCNc1cc(C(=O)O)cc(S(N)(=O)=O)c1Oc1ccccc1`, the inhibition in test [1] is 4.16%; in test [10], -5.91% (inactive); in test [11], -2.76% (inactive). Also, in test [2], the score turned out to be 1.19. Moreover, in test [3], the rescue above control is -11.4. The cytochrome c release ratio in test [4] amounted to 1.53. The same molecule gave an inhibition of aggregation in test [5] of 71.8%. The glutamate uptake change in test [6] was -4.68%. The same molecule registered an aggregation suppression score in test [7] of 1.32. Moreover, the survival in [8] was 12.6 (inactive). The results for the fluorescence ratio in test [9] and in test [12] were 1.02 (inactive) and 0.97 (inactive), respectively. Also, the mean signal in [13] is 228 (inactive). Further, the luciferase signal in [14] was 32 AU (inactive). Moreover, in [15], the z-score is 0.145 (inactive) and 0.39 (inactive) and 0.32 (inactive). In addition, the log fold change Tl+ flux in the test on R275C/beta1 is 0.0319 (inactive); in the test on R275C/beta2Delta, -0.0196 (inactive); with R275C/beta4, 0.0225 (inactive); with R275C/Slo1WT/beta2, 0.0333 (inactive).
Regarding `O=C1c2c(O)ccc(O)c2C(=O)c2c(NCCNCCO)ccc(NCCNCCO)c21`, the inhibition is 63.3% in test [1]; 128% (active) in test [10]; 121% (active) in test [11]; 17.1% in [16] (BGB IC20 combo, at 0.005 µM); 14.7% in test [16] (BGB IC40 combo, at 0.005 µM); 101% in [16] (BGB IC40 combo, at 0.05 µM). Further, the inhibition in [16] (at 0.5 µM) is -30% (inactive); in test [16] (cisplatin combo, at 0.05 µM), 101%; in [16] (cisplatin combo, at 0.5 µM), -40.5%; in [16] (cisplatin combo, at 5 µM), -32.5%; in [16] (measured here: 5 uM single agent, at 5 µM) it was -34.5%. The score in test [2] was -2.9. In [3], this molecule came in with a rescue above control of 0. In test [4], the cytochrome c release ratio was found to be 3.49. Moreover, the inhibition of aggregation in test [5] came out at 52.2%. Moreover, the glutamate uptake change in [6] was -30.1%. The molecule further gave an aggregation suppression score in [7] of -1.69. Besides, in [8], the survival was 0.583 (inactive). Besides, the figures for the fluorescence ratio in [9] and in test [12] were 0.74 (active) and 0.92 (inactive), respectively. In addition, the mean signal in test [13] was 214 (inactive). For the same molecule, the luciferase signal in test [14] was 20 AU (inactive). Besides, in [15], the z-score is -1.29 (inactive) and -1.52 (inactive) and -2.29 (inactive). The log fold change Tl+ flux in the test with R275C/beta1 is -0.052 (inactive); in the test with R275C/beta2Delta it was -0.0164 (inactive); with R275C/beta4 it was -0.0611 (inactive); in the test on R275C/Slo1WT/beta2, -0.0613 (inactive).

For orientation: inhibition means the relative decrease from the control value, in per cent.

(Values after PubChem BioAssay.)
